# Data: PubChem BioAssay (Tox21)
# Several values for one entry are separate records, joined by “and”; a condition that tells them apart may be missing. Equal values may be shown once. Records with an inconclusive call do not appear. Entries that show only a call come without a potency. Where a structure was tested more than once in an assay, its records may differ in their call. Activity calls are given as the source filed them. Unless noted, calls come from the whole dose curve; as a rule, active = well fitted curve in the direction sought with a large enough effect in the repeat runs; inconclusive = weak or mixed curves; inactive = no such curve, though single readings can be large; an effect the other way counts as inactive or inconclusive.
# Tests used:
# [1] = qHTS assay to identify small molecule antagonists of the estrogen related receptor (ERR) signaling pathway from Tox21 library - cell viability counter screen (AID 1224834); note: nearly all actives have a fitted effect of over 30% in size; note: potency is the fitted concentration of half-maximal effect
# Summary of the method: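 Seeded ERR cells were rested 6 h at 37 C/5% CO2 before compounds, positive and negative controls or DMSO were added. Incubation continued for 17.5 h, and viability was then quantified by CellTiter-Fluor fluorescence.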
# [2] = biological target: Luciferin 4-monooxygenase (Photinus pyralis) (UniProt P08659); test: qHTS assay to identify small molecule inhibitors of firefly luciferase (AID 1224835); note: nearly all actives have a fitted effect of over 25% in size; note: potency is the fitted concentration of half-maximal effect; for activity change, negative = inhibition: series mostly up to about 120 µM
# Sequence of Luciferin 4-monooxygenase (Photinus pyralis) (P08659 whole entry, looked up): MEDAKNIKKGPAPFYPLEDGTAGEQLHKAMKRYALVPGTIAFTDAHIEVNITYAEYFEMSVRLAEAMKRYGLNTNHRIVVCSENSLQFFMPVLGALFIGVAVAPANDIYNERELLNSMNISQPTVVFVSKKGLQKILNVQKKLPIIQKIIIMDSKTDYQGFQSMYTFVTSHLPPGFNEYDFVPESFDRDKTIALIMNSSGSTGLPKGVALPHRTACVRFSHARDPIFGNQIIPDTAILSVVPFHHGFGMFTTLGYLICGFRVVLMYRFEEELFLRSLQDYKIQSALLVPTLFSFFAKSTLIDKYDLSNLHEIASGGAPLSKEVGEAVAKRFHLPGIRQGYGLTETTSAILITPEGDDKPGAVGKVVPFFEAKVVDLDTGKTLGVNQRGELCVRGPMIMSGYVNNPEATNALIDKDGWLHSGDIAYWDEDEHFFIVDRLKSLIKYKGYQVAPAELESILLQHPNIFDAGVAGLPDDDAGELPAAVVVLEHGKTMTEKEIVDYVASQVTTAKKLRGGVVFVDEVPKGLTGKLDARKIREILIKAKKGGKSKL
# Summary of the method: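 Quantitative HTS format; KM concentrations of both substrates. Purified P. pyralis FLuc activity quantified from luminescence images.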
# [3] = qHTS assay to identify small molecule agonists of the constitutive androstane receptor (CAR) signaling pathway - cell viability counter screen (AID 1224836); note: nearly all actives have a fitted effect of over 45% in size; note: potency is the fitted concentration of half-maximal effect; for viability change, negative = cytotoxic: series mostly up to about 92 µM
# Summary of the method: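 Using CellTiter-Fluor, viability of HepG2 cells harbouring hCAR and CYP2B6-2.2kb was measured following 23 h incubation with a 15-concentration compound series plus PK11195 (0.75 uM final).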
# [4] = qHTS assay to identify small molecule antagonists of the constitutive androstane receptor (CAR) signaling pathway - cell viability counter screen (AID 1224837); note: nearly all actives have a fitted effect of over 45% in size; note: potency is the fitted concentration of half-maximal effect; for activity change, negative = cytotoxicity: series mostly up to about 92 µM
# Summary of the method: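 To flag cytotoxic false antagonists, HepG2 hCAR/CYP2B6-2.2kb cells were treated 23 hr with 15-concentration compound series and 50 nM CITCO at 37 C/5% CO2; CellTiter-Fluor fluorescence was the measured end point.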
# [5] = biological target: Nuclear receptor subfamily 1 group I member 3 (Homo sapiens) (UniProt Q14994); test: qHTS assay to identify small molecule antagonists of the constitutive androstane receptor (CAR) signaling pathway (AID 1224838);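 note: HepG2 cells stably expressing hCAR with CYP2B6 luciferase reporter stimulated by CITCO; nearly all actives have a fitted effect of over 40% in size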; note: potency is the fitted concentration of half-maximal effect
# Sequence of Nuclear receptor subfamily 1 group I member 3 (Homo sapiens) (Q14994 whole entry, looked up): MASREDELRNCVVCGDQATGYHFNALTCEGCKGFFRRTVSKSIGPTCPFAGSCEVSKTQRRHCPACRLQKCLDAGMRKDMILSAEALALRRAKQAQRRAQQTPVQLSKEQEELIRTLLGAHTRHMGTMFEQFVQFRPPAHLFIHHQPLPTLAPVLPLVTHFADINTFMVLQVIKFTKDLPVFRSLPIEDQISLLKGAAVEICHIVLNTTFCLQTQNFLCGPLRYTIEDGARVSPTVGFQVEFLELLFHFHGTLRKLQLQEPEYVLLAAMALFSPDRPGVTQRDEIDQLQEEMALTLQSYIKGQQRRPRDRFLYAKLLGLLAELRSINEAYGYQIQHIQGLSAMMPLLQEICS
# Summary of the method: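 Human hepatoma HepG2 cells expressing hCAR and a CYP2B6 promoter (2.2 kb) luciferase construct; compound titration (15 points) with 50 nM CITCO final, 24 h at 37 C/5% CO2; luminescence via ONE-Glo after 30 min at room temperature.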
# [6] = biological target: Nuclear receptor subfamily 1 group I member 3 (Homo sapiens) (UniProt Q14994); test: qHTS assay to identify small molecule agonists of the constitutive androstane receptor (CAR) signaling pathway (AID 1224839); note: nearly all actives have a fitted effect of over 15% in size; note: potency is the fitted concentration of half-maximal effect;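 for activation: HepG2 cells stably carrying human CAR and a CYP2B6 luciferase reporter; series mostly up to about 92 µM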
# Summary of the method: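 Double-stable HepG2 cells (hCAR, CYP2B6-2.2kb) seeded 4 h before compound addition. Exposure 24 h with 0.75 uM PK11195 final. Luciferase detected by ONE-Glo.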
# [7] = qHTS assay to identify small molecule antagonists of the estrogen related receptor signaling pathway with the pleiotropic PPARgamma coactivator (PGC) from Tox21 10K library - cell viability counter screen (AID 1224840; active = well fitted cell-killing curve with a large enough effect in the repeat runs, not every such curve was filed as active; note: nearly all actives have a fitted effect of over 40% in size; note: potency is the fitted concentration of half-maximal effect)
# Summary of the method: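 Seeded PGC/ERR cells (2,000/well, 6 h, 37 C/5% CO2) get compound by pin tool; 17.5 h incubation at 37 C; CellTiter-Fluor added, 30 min, fluorescence measured.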
# [8] = qHTS assay to identify small molecule antagonists of the estrogen related receptor signaling pathway with the pleiotropic PPARgamma coactivator (PGC) from Tox21 10K library (AID 1224841; call rule not given here; note: actives are mostly falling curves and most rising ones were filed inactive; nearly all actives have a fitted effect of over 50% in size; note: potency is the fitted concentration of half-maximal effect; for activity, negative = inhibition: series mostly up to about 92 µM)
# Summary of the method: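 Test chemicals dissolved in DMSO were applied to pre-incubated (6 h) PGC/ERR cells at 2,000 cells/well for an 18 h, 37 C treatment; reporter luminescence was then read using One-Glo.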
# [9] = qHTS assay to identify small molecule agonists of the estrogen related receptor signaling pathway with the pleiotropic PPARgamma coactivator (PGC) from Tox21 10K library (AID 1224842); note: nearly all actives have a fitted effect of over 15% in size
# Summary of the method: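 PGC/ERR reporter cells (NTP line) were seeded 2,000 per well, rested 6 h at 37 C/5% CO2, then pin-dosed with compounds in DMSO for 18 h at 37 C; luciferase read by One-Glo luminescence after 30 min at room temperature.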
# [10] = biological target: Thyrotropin receptor (Homo sapiens) (UniProt P16473); test: qHTS assay to identify small molecule agonists of the thyroid stimulating hormone receptor (TSHR) signaling pathway (AID 1224843; calls by dose curve; note: nearly all actives have a fitted effect of over 45% in size; note: potency is the fitted concentration of half-maximal effect)
# Sequence of Thyrotropin receptor (Homo sapiens) (P16473 whole entry, looked up): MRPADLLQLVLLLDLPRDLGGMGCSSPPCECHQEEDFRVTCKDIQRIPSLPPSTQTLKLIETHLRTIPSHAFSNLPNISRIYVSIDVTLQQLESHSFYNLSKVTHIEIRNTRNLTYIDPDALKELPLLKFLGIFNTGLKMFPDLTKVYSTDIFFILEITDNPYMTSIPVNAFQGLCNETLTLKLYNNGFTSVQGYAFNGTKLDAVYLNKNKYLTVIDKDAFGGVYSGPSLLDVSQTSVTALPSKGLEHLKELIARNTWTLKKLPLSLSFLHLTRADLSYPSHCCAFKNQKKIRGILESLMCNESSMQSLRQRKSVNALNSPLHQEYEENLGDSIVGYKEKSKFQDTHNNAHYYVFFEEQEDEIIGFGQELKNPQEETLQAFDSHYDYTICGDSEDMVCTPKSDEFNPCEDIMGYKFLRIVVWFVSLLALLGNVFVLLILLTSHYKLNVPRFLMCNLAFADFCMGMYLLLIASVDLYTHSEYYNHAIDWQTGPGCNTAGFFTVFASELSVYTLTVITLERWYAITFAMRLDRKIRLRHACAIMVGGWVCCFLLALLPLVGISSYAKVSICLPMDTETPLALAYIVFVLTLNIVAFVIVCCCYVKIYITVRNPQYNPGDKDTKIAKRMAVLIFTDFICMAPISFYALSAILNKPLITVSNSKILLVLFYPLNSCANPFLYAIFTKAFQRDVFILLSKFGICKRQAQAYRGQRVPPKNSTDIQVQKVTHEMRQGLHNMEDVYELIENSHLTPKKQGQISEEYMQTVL
# Summary of the method: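 Compounds are titrated over 15 concentrations, in triplicate, onto TSHR-HEK293 cells seeded at 800/well. Plates sit 30 min at room temperature before cAMP-d2 and anti-cAMP cryptate are added; signal is read after a further hour.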
compound,measurement,setting,value
CC(C)C(=O)c1c(C(C)C)nn2ccccc12,Potency,[1],inactive
same,Potency,[2],inactive
same,Potency,[3],inactive
same,Potency,[4],inactive
same,Potency,[5],inactive
same,Potency,[6],23.7 µM (active)
same,Potency,[7],inactive
same,Potency,[8],inactive
c1ccc2c(c1)-c1cccc3c1c-2cc1ccccc13,Potency,[1],inactive
same,Potency,[2],7.1 µM (active)
same,Potency,[3],inactive
same,Potency,[4],inactive
same,Potency,[5],inactive
same,Potency,[6],21.2 µM (active) and 17.2 µM (active)
same,Potency,[7],inactive
CCc1ccc(C(c2ccc(CC)cc2)C(Cl)Cl)cc1,Potency,[1],inactive
same,Potency,[2],inactive
same,Potency,[3],inactive
same,Potency,[4],inactive
same,Potency,[5],inactive
same,Potency,[6],22 µM (active)
same,Potency,[7],inactive
CCN(CC)C(=S)SSC(=S)N(CC)CC,Potency,[1],243 nM (active) and 88.4 nM (active) and 335 nM (active)
same,Potency,[2],8.94 µM (active) and 6.48 µM (active) and 8.71 µM (active)
same,Potency,[3],273 nM (active) and 157 nM (active) and 422 nM (active)
same,Potency,[4],273 nM (active) and 249 nM (active) and 211 nM (active)
same,Potency,[5],273 nM (active) and 78.8 nM (active) and 298 nM (active)
same,Potency,[6],inactive
same,Potency,[7],193 nM (active) and 44.3 nM (active) and 266 nM (active)
same,Potency,[8],243 nM (active) and 366 nM (active)
same,Potency,[9],inactive
Cc1cccc(O)c1C,Potency,[1],inactive
same,Potency,[2],inactive
same,Potency,[3],inactive
same,Potency,[4],inactive
same,Potency,[5],inactive
same,Potency,[6],inactive
same,Potency,[7],inactive
same,Potency,[8],inactive
same,Potency,[10],inactive
c1cnc2cc3c(cc2n1)C1CNCC3C1,Potency,[1],inactive
same,Potency,[2],inactive
same,Potency,[3],inactive
same,Potency,[4],inactive
same,Potency,[5],inactive
same,Potency,[6],inactive
same,Potency,[7],inactive
same,Potency,[8],inactive
COC(=O)c1cccc(C(=O)OC)c1,Potency,[1],inactive
same,Potency,[2],inactive
same,Potency,[3],inactive
same,Potency,[4],inactive
same,Potency,[5],inactive
same,Potency,[6],inactive
same,Potency,[7],inactive
C[N+]1([O-])CCOCC1,Potency,[1],inactive
same,Potency,[2],inactive
same,Potency,[3],inactive
same,Potency,[4],inactive
same,Potency,[5],inactive
same,Potency,[6],inactive
same,Potency,[7],inactive
same,Potency,[8],inactive
same,Potency,[9],inactive
same,Potency,[10],inactive
O=S(=O)(O)c1ccc2nc(-c3ccccc3)[nH]c2c1,Potency,[1],inactive
same,Potency,[2],19 µM (active) and 12.3 µM (active)
same,Potency,[3],inactive
same,Potency,[4],inactive
same,Potency,[5],inactive
same,Potency,[6],inactive
same,Potency,[7],inactive
same,Potency,[8],inactive
same,Potency,[9],inactive
same,Potency,[10],inactive
NC(Cc1ccc(Cl)cc1)C(=O)O (configuration not stated),"viability change, negative = cytotoxic",[1],-4.51% [at 0.349 µM] (inactive)
same,"activity change, negative = inhibition",[2],3.14% [at 0.435 µM] (inactive)
same,"viability change, negative = cytotoxic",[3],1.54% [at 0.349 µM] (inactive)
same,"activity change, negative = cytotoxicity",[4],6.69% [at 0.349 µM] (inactive)
same,"activity, negative = inhibition",[5],-14.1% [at 0.349 µM] (inactive)
same,activation,[6],0.949% [at 0.349 µM] (inactive)
same,"viability change, negative = cytotoxic",[7],-10% [at 0.349 µM] (inactive)
same,"activity, negative = inhibition",[8],0.39% [at 0.349 µM] (inactive)
same,activation,[10],-0.308% [at 0.349 µM] (inactive)
O=C1CC2(CCCC2)CC(=O)N1CCCCN1CCN(c2ncccn2)CC1,Potency,[1],inactive
same,Potency,[2],inactive
same,Potency,[3],inactive
same,Potency,[4],inactive
same,Potency,[5],inactive
same,Potency,[6],inactive
same,Potency,[7],inactive
same,Potency,[8],19.3 µM (active) and inactive
same,Potency,[9],inactive
same,Potency,[10],inactive
CCCCCCCCCCCCCCCCCl,"viability change, negative = cytotoxic",[1],1.81% [at 19 µM] (inactive)
same,"activity change, negative = inhibition",[2],0.302% [at 23.6 µM] (inactive)
same,"viability change, negative = cytotoxic",[3],-1.15% [at 19 µM] (inactive)
same,"activity change, negative = cytotoxicity",[4],-1.23% [at 19 µM] (inactive)
same,"activity, negative = inhibition",[5],-1.8% [at 19 µM] (inactive)
same,activation,[6],-1.81% [at 19 µM] (inactive)
same,"viability change, negative = cytotoxic",[7],6.02% [at 19 µM] (inactive)
same,"activity, negative = inhibition",[8],65% [at 19 µM] (inactive)
same,activation,[10],0.927% [at 19 µM] (inactive)
CCCC(=O)c1ccccc1,Potency,[1],inactive
same,Potency,[2],inactive
same,Potency,[3],inactive
same,Potency,[4],inactive
same,Potency,[5],inactive
same,Potency,[6],inactive
same,Potency,[7],inactive
same,Potency,[8],inactive
same,Potency,[10],inactive
COC(c1ccccc1)(c1ccccc1)[C@H](Oc1nc(C)cc(C)n1)C(=O)O,Potency,[1],inactive
same,Potency,[2],inactive
same,Potency,[3],inactive
same,Potency,[4],inactive
same,Potency,[5],inactive
same,Potency,[6],inactive
same,Potency,[7],inactive
same,Potency,[8],inactive
same,Potency,[10],inactive
CC(=O)CC(=O)Nc1ccc2[nH]c(=O)[nH]c2c1,Potency,[1],inactive
same,Potency,[2],inactive
same,Potency,[3],inactive
same,Potency,[4],inactive
same,Potency,[5],inactive
same,Potency,[6],inactive
same,Potency,[7],inactive
same,Potency,[8],inactive
same,Potency,[10],inactive
Cc1cccc([N+](=O)[O-])c1C(=O)O,Potency,[1],inactive
same,Potency,[2],inactive
same,Potency,[3],inactive
same,Potency,[4],inactive
same,Potency,[5],inactive
same,Potency,[6],inactive
same,Potency,[7],inactive
same,Potency,[8],inactive
same,Potency,[10],inactive
C=CS(=O)(=O)O,Potency,[1],inactive
same,Potency,[2],inactive
same,Potency,[3],inactive
same,Potency,[4],inactive
same,Potency,[5],inactive
same,Potency,[6],inactive
same,Potency,[7],inactive
same,Potency,[8],inactive
same,Potency,[10],inactive
CC(C)(C)c1ccccc1,Potency,[1],inactive
same,Potency,[2],inactive
same,Potency,[3],inactive
same,Potency,[4],inactive
same,Potency,[5],inactive
same,Potency,[6],inactive
same,Potency,[7],inactive
same,Potency,[8],inactive
same,Potency,[9],inactive
same,Potency,[10],inactive
CC(=O)OCCOCCOCCOC(C)=O,Potency,[1],inactive
same,Potency,[2],inactive
same,Potency,[3],inactive
same,Potency,[4],inactive
same,Potency,[5],inactive
same,Potency,[6],inactive
same,Potency,[7],inactive
same,Potency,[10],6.77 µM (active) and inactive
COc1ccc(COC(C)=O)cc1,Potency,[1],inactive
same,Potency,[2],inactive
same,Potency,[3],inactive
same,Potency,[4],inactive
same,Potency,[5],inactive
same,Potency,[7],inactive
same,Potency,[8],inactive
same,Potency,[10],inactive
CC(=O)N[C@@H](CS)C(=O)O,Potency,[1],inactive
same,Potency,[2],inactive
same,Potency,[3],inactive
same,Potency,[4],inactive
same,Potency,[5],inactive
same,Potency,[6],inactive
same,Potency,[7],inactive
same,Potency,[10],inactive
